The supplement of paper PMC11732987, “Enantioselective OTUD7B fragment discovery through chemoproteomics screening and high-throughput optimisation” (Communications Chemistry, 2025)

Key:
Experiment in all cases: log2 ratio of Biotin-Ahx-Ub-VS probe labelling (fragment/DMSO); higher = less target engagement (more negative = stronger competition), active = hit call of the paper (q ≤ 0.05, log2 ratio ≤ -1)
Settings in all cases: compound concentration: 200 uM; treatment time: 3 h
USP19 = biological target: T1, USP19 (UniProt O94966)
T1 sequence (whole entry): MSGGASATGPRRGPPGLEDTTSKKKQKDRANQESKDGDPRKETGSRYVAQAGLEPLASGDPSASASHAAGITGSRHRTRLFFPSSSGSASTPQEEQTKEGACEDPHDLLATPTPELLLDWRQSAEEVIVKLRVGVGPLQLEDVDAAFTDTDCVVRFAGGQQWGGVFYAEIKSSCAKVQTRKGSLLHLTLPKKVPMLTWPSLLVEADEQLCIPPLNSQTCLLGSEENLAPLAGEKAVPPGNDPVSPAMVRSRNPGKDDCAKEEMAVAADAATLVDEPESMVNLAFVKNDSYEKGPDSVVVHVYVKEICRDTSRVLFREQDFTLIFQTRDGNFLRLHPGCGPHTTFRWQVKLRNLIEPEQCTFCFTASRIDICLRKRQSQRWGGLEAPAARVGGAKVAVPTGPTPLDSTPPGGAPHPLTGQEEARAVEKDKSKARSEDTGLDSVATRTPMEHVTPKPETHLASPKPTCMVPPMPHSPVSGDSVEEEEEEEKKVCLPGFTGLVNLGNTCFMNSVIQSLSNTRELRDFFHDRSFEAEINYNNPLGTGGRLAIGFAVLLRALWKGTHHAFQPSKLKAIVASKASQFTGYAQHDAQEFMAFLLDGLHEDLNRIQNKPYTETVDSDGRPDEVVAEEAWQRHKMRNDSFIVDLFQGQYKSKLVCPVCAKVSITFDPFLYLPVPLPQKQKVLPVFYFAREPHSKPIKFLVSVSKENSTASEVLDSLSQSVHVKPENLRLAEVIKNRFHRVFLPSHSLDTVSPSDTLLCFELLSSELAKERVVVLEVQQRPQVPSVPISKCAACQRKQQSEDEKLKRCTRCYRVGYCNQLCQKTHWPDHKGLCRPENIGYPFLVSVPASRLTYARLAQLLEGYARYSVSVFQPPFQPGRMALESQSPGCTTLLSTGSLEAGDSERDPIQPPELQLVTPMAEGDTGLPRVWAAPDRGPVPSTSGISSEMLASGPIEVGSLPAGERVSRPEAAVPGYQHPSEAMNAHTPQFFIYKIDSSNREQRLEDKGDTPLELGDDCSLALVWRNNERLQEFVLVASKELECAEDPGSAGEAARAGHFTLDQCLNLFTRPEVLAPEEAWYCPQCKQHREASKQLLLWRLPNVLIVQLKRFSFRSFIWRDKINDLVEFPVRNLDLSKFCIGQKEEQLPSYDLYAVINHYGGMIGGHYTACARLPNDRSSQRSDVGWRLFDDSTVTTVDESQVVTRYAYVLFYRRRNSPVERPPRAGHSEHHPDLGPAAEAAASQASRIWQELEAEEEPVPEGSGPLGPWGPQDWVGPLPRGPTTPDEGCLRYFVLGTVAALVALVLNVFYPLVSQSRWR
In short: (§1)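 Each value is an average log2 ratio of fragment to vehicle, tested by unpaired t-test. The underlying Spectronaut label-free quantities were global-median-normalised, and only proteins with ≥2 unique peptides were included. Triplicate HEK293T lysate samples (495 µg) were exposed to fragment at 200 µM or vehicle for 3 h, then to Biotin-Ahx-Ub-VS at 0.5 µM final for 1 h, before NeutrAvidin enrichment of labelled DUBs, LysC and trypsin digestion, and diaPASEF LC-MS/MS.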

USP24 = USP24 (UniProt Q9UPU5)
USP24, sequence (Q9UPU5 whole entry): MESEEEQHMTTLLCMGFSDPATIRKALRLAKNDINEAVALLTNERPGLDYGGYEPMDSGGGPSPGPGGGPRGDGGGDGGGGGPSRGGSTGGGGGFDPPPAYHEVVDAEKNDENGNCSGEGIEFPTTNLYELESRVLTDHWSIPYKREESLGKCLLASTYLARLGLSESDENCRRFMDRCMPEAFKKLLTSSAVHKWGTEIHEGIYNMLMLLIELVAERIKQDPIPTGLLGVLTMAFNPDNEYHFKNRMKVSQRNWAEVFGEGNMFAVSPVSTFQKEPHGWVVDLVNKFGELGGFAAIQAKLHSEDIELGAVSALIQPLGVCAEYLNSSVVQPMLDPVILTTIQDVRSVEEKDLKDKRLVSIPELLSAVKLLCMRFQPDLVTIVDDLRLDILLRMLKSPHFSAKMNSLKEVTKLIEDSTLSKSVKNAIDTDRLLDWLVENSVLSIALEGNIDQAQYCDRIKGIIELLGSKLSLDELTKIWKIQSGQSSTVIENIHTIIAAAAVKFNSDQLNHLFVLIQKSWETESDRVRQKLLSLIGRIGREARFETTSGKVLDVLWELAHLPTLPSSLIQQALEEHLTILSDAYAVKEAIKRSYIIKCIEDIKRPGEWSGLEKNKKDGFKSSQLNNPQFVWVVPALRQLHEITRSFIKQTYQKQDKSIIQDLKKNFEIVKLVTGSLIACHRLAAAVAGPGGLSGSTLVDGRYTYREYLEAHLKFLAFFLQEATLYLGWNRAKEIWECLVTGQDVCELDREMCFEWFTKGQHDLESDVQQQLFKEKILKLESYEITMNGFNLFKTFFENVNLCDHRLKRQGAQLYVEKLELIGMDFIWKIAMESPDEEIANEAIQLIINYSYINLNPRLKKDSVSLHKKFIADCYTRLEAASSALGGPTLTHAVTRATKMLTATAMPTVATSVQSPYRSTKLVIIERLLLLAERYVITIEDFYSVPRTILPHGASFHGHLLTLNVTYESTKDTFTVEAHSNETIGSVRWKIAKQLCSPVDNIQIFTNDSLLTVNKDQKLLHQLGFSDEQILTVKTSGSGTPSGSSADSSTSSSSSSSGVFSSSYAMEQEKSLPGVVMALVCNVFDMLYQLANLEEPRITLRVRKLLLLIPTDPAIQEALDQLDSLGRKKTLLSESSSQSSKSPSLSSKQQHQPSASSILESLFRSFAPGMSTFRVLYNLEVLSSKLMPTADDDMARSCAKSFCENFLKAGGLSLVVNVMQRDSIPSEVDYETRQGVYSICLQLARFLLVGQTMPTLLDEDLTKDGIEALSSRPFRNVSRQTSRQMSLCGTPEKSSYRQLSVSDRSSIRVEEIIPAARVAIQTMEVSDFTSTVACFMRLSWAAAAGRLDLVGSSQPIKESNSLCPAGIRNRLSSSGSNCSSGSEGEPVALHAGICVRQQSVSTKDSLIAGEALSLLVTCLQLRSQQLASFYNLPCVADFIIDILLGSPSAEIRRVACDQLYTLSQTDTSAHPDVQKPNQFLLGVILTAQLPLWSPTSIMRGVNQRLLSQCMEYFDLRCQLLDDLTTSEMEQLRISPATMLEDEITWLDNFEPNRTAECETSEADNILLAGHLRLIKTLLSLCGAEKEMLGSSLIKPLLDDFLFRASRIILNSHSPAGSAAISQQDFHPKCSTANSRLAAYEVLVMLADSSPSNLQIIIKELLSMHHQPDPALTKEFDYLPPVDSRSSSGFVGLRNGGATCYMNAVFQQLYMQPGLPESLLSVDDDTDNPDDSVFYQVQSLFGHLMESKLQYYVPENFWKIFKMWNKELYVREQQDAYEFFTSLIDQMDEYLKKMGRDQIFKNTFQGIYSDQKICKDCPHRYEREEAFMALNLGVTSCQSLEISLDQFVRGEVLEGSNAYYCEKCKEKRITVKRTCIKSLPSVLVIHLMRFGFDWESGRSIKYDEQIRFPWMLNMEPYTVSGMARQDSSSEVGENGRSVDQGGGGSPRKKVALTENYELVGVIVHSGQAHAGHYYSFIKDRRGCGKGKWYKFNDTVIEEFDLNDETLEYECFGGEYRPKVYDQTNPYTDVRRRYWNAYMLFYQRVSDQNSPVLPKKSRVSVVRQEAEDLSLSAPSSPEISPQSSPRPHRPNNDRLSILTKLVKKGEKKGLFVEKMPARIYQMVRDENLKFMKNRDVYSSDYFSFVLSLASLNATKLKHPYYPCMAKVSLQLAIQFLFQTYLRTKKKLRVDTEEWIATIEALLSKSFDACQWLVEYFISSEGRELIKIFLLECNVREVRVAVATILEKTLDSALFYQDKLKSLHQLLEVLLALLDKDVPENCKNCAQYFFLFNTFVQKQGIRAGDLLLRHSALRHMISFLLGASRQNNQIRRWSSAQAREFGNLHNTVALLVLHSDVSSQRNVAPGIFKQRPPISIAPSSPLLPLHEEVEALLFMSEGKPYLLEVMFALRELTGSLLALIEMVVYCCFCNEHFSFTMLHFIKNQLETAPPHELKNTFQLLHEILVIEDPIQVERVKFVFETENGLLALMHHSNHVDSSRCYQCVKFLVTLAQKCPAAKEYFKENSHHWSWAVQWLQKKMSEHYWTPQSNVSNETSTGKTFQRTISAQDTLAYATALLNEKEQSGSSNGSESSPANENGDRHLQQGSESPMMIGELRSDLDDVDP
In short: as §1

USP25 = biological target: T2, USP25 (UniProt Q9UHP3)
T2 sequence (whole entry): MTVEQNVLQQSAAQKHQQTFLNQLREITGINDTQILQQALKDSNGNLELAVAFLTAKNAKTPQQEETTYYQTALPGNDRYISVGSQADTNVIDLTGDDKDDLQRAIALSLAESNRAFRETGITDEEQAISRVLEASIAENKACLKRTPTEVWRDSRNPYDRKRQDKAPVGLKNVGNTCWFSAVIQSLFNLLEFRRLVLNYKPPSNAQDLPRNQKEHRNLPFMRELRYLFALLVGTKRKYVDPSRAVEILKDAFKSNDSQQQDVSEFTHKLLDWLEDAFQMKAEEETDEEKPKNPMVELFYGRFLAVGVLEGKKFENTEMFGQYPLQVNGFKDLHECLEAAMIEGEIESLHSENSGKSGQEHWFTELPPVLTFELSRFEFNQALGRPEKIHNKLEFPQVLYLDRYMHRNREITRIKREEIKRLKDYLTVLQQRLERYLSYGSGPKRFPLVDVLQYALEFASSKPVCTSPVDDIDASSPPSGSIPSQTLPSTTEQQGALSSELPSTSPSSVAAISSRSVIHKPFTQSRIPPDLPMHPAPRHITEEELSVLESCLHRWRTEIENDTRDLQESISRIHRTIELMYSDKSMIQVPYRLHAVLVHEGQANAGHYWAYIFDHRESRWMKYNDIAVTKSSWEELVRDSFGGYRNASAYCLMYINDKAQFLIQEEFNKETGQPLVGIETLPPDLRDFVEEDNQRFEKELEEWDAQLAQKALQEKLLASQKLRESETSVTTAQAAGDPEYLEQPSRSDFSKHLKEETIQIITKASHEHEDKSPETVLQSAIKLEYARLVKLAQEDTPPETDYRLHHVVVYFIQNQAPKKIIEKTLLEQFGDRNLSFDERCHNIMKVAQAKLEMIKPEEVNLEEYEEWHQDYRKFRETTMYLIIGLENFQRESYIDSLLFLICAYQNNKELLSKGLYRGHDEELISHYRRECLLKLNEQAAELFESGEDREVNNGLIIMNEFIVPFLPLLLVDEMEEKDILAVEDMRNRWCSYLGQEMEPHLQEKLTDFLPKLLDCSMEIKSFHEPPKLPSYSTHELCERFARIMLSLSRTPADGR
In short: as §1

USP28 = biological target: T3, USP28 (UniProt Q96RU2)
T3 sequence (whole entry): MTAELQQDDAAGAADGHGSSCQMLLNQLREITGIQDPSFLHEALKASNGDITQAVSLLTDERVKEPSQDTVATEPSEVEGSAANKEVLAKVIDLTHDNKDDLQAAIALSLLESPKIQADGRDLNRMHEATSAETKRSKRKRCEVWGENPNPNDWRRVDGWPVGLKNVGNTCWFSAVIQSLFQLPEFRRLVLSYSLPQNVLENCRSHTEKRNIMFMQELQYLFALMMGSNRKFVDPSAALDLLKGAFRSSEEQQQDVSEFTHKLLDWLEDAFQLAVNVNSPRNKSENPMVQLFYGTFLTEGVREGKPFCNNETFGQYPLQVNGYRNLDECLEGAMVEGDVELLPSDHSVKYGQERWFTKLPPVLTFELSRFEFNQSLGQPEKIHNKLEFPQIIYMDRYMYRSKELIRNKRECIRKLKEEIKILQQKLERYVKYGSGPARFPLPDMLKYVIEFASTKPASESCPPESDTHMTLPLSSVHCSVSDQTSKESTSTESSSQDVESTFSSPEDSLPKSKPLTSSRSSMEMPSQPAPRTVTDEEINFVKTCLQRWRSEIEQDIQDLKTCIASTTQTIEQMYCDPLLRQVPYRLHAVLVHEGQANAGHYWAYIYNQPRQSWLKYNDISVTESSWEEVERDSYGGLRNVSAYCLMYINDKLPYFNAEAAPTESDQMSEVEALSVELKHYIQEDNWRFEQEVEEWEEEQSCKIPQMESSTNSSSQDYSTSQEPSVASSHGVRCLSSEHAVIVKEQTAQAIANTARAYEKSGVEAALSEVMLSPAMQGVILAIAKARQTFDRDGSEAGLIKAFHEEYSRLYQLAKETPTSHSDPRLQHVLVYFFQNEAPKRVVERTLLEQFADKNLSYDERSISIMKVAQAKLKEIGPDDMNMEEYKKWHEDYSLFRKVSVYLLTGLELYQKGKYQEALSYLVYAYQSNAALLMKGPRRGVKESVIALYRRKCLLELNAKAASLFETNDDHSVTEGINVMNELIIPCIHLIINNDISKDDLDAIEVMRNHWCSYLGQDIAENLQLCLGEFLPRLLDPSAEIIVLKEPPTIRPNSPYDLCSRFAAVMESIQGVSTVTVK
In short: as §1

Measured: log2 ratio of Biotin-Ahx-Ub-VS probe labelling

CC(NC(=O)CCl)c1cccc2ccccc12 (centres undefined)
inactive: USP19 -0.242 | USP24 -0.343 | USP25 -0.33 | USP28 -0.501
